Experimental data from PubChem BioAssay (Tox21).
Where “and” joins values, the source holds several entries; their conditions need not be identical. Equal entries are not always repeated. Some compounds were tested as several samples or in several runs, with calls that do not always agree. Calls of active or inactive are those of the source. A call without a number means that no potency is given here. Unless noted, calls come from the whole dose curve; as a rule, active = well fitted curve in the direction sought with a large enough effect in the repeat runs; inconclusive = weak or mixed curves; inactive = no such curve, though single readings can be large; an effect the other way counts as inactive or inconclusive.

Columns and labels:
[1] = qHTS assay to identify small molecule antagonists of the thyroid receptor (TR) signaling pathway - cell viability counter screen (AID 743064); note: nearly all actives have a fitted effect of over 50% in size; note: potency is the fitted concentration of half-maximal effect
Method in brief: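 CellTiter-Fluor readout, 30 min at 37 °C/5% CO2, following 23.5 h incubation of GH3.TRE-Luc cells with test compound and 1 nM T3 (final).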

[2] = qHTS assay to identify small molecule antagonists of the thyroid receptor (TR) signaling pathway (AID 743065); note: nearly all actives have a fitted effect of over 55% in size; note: potency is the fitted concentration of half-maximal effect
Method in brief: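 Antagonism measured as loss of luciferase signal in GH3 cells stably carrying a TRE-luciferase reporter, co-treated with compound and T3 (1 nM final) for 23.5 h at 37 C. Viability was read in the same well by CellTiter-Fluor.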

[3] = system: thyroid hormone receptor (rat, GH3 cells); test: qHTS assay to identify small molecule agonists of the thyroid receptor (TR) signaling pathway (AID 743066; calls by dose curve; note: potency is the fitted concentration of half-maximal effect)
[4] = target: Estrogen receptor (Homo sapiens) (UniProt P03372); test: qHTS assay to identify small molecule antagonists of the estrogen receptor alpha (ER-alpha) signaling pathway (AID 743069; active = well fitted curve in the direction sought with a large enough effect in the signal ratio in the repeat runs, not every such curve was filed as active; inconclusive = weak or mixed curves, or effect the other way; inactive = no such curve, though single readings can be large or run the other way; the % refers to the signal ratio)
Estrogen receptor (Homo sapiens), sequence (P03372 whole entry, looked up): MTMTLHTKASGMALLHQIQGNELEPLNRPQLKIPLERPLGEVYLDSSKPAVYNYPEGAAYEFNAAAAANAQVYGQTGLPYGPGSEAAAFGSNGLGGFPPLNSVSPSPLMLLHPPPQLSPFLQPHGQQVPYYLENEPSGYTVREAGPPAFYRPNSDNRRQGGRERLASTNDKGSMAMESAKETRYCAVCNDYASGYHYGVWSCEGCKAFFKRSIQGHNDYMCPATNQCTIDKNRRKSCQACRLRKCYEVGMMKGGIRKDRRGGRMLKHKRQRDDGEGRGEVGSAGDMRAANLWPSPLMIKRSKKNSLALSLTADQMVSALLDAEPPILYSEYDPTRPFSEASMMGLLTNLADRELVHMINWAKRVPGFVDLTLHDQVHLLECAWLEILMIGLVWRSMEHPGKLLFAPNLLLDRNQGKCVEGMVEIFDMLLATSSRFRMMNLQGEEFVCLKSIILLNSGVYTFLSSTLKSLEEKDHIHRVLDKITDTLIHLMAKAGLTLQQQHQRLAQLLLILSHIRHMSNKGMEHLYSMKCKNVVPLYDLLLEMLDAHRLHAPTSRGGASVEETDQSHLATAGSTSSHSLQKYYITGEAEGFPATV
Method in brief: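 Fluorescence intensity from a beta-lactamase FRET substrate served as the read-out. Cells: HEK293 with stably integrated ER-alpha-UAS-bla reporter. Agonist 17beta-estradiol was co-added with compounds; incubation 18 hr at 37C, substrate 2 hr at room temperature.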

[5] = target: Estrogen receptor (Homo sapiens) (UniProt P03372); test: qHTS assay to identify small molecule agonists of the estrogen receptor alpha (ER-alpha) signaling pathway (AID 743075; calls by dose curve; note: potency is the fitted concentration of half-maximal effect)
[6] = target: Estrogen receptor (Homo sapiens) (UniProt P03372); test: qHTS assay to identify small molecule agonists of the estrogen receptor alpha (ER-alpha) signaling pathway using the BG1 cell line (AID 743079); note: nearly all actives have a fitted effect of over 20% in size; note: potency is the fitted concentration of half-maximal effect
[7] = qHTS assay to identify small molecule antagonists of the estrogen receptor alpha (ER-alpha) signaling pathway using the BG1 cell line (AID 743080; calls by dose curve; note: series mostly up to about 70 µM; nearly all actives have a fitted effect of over 25% in size)
Method in brief: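 Antagonist mode: compounds in DMSO were pinned onto BG1-Luc-4E2 cells alongside 17beta-estradiol agonist, incubated 21.5 h, and ERE-driven luciferase measured with ONE-Glo. Cytotoxicity was multiplexed using CellTiter-Fluor fluorescence.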

[8] = qHTS assay to identify small molecule antagonists of the estrogen receptor alpha (ER-alpha) signaling pathway using the BG1 cell line - cell viability counter screen (AID 743081);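 note: compound given together with 17beta-estradiol as the ER stimulus; series mostly up to about 70 µM; nearly all actives have a fitted effect of over 45% in size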
Aromatase (Homo sapiens) = Aromatase (Homo sapiens) (UniProt P11511); test: qHTS assay to identify aromatase inhibitors (AID 743083); note: nearly all actives have a fitted effect of over 55% in size; note: potency is the fitted concentration of half-maximal effect
Aromatase (Homo sapiens), sequence (P11511 whole entry, looked up): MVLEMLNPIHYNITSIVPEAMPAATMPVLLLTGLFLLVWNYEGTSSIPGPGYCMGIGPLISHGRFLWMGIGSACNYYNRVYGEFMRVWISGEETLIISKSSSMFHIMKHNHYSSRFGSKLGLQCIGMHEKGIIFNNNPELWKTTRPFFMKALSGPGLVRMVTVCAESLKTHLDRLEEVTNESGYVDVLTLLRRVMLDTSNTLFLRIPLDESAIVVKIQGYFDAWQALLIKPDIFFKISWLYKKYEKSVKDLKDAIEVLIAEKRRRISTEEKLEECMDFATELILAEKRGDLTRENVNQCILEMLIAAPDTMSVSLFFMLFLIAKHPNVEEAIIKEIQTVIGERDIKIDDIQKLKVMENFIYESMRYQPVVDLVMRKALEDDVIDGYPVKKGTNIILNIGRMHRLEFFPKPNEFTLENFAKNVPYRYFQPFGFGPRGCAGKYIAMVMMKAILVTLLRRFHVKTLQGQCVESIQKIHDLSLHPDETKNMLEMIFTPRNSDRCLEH

[9] = qHTS assay to identify small molecule antagonists of the estrogen receptor alpha (ER-alpha) signaling pathway - cell viability counter screen (AID 743074; calls by dose curve; note: nearly all actives have a fitted effect of over 45% in size; note: potency is the fitted concentration of half-maximal effect)

Structure (SMILES)	Potency [1]	Potency [2]	Potency [3]	Potency [4]	Potency [5]	Potency [6]	Potency [7]	Potency [8]	Potency (Aromatase (Homo sapiens))	Potency [9]
CCCCC(CC)COC(=O)c1c(Br)c(Br)c(Br)c(Br)c1C(=O)OCC(CC)CCCC (stereo unspecified)	inactive	inactive	inactive	inactive	inactive	inactive	inactive	inactive	inactive	–
C1CCNCC1	inactive	inactive	inactive	inactive	–	–	inactive	inactive	inactive	inactive
CC(C)c1ccc(NC(=O)N(C)C)cc1	inactive	inactive	inactive	inactive	inactive	–	–	inactive	inactive	inactive
O=C(N[C@H]1CN2CCC1CC2)c1ccc2c(c1)OCCO2	inactive	inactive	inactive	–	–	–	–	inactive	inactive	inactive
CC(C)(C)N(NC(=O)c1ccc(Cl)cc1)C(=O)c1ccccc1	3.42 µM (active)	inactive	inactive	inactive	inactive	–	inactive	–	inactive	inactive
Clc1ccc(Cl)c(Cl)c1	inactive	inactive	inactive and 30.6 µM (active)	–	–	–	–	inactive	inactive	inactive
OCC1CO1 (stereo unspecified)	inactive	inactive	inactive	–	inactive	inactive	–	inactive	inactive	inactive
Nc1ccc2c(c1)Cc1ccccc1-2	inactive	inactive	inactive	inactive	–	4.3 µM (active)	–	inactive	inactive	inactive
ClCc1ccccc1Cl	inactive	inactive	inactive	–	–	–	–	inactive	inactive	inactive
O=C(O)C(Cl)(Cl)Br	inactive	inactive	inactive	–	–	–	–	inactive	inactive	inactive
C[N+](C)(C)CCOC(=O)C(O)(c1ccccc1)c1ccccc1	inactive	inactive	inactive	–	–	–	–	inactive	inactive	inactive
O=C(NCNC(=O)NC1C(=O)NC(=O)N1CO)NC1C(=O)NC(=O)N1CO (stereo unspecified)	inactive	inactive	inactive	–	–	–	–	inactive	inactive	inactive
COc1ccc2c(c1OC)C(=O)O[C@H]2[C@@H]1c2cc3c(cc2CCN1C)OCO3	inactive	inactive	inactive	–	–	–	–	inactive	inactive	inactive
Nc1cccc2ccccc12	inactive	inactive	inactive	inactive	inactive	inactive	inactive	inactive	inactive	–
CN(C)c1ccc(N=O)cc1	3.87 µM (active) and 9.69 µM (active)	5.46 µM (active) and 12.2 µM (active)	13.7 µM (active)	–	inactive	12.2 µM (active)	–	–	9.72 µM (active) and 21.7 µM (active)	inactive
O=C(O)CCCOc1ccc(Cl)cc1Cl	inactive	inactive	inactive	–	–	–	–	inactive	inactive	inactive
CCOP(=S)(OCC)SCSc1cc(Cl)ccc1Cl	inactive	inactive	inactive	inactive	inactive	–	inactive	inactive	inactive	inactive
C#C[C@]1(O)CC[C@H]2[C@@H]3CCC4=CC(=O)CCC4=C3C=C[C@@]21CC	inactive	23.7 µM (active)	inactive	–	213 nM [inconclusive] (active)	0.0422 µM (active)	–	inactive	inactive	inactive
CC(C)(C#N)C(C)(C)C#N	inactive	inactive	inactive	–	–	–	–	inactive	inactive	inactive
COC1CC(=C(c2cccs2)c2cccs2)C[N+](C)(C)C1 (stereo unspecified)	inactive	inactive	inactive	inactive	inactive	–	inactive	inactive	inactive	inactive
C=CCc1ccc(OC(=O)Cc2ccccc2)c(OC)c1	inactive	inactive	inactive	–	–	–	–	inactive	inactive	inactive

Structure (SMILES)	Potency [1]	Potency [2]	Potency [3]	Potency [4]	Potency [5]	Potency [6]	Potency [7]	Potency [8]	Potency (Aromatase (Homo sapiens))	Potency [9]
N#CC(C#N)=C(C#N)C#N	inactive	inactive	inactive	inactive	inactive	inactive	–	inactive	inactive	inactive
CCCCOC(=O)CCC(=O)OCCCC	inactive	inactive	inactive	–	–	–	–	inactive	inactive	inactive
CCCN(CCOc1c(Cl)cc(Cl)cc1Cl)C(=O)n1ccnc1	62.4 µM (active)	27.9 µM (active) and 61.1 µM (active)	inactive	–	–	–	–	inactive	1.57 µM (active) and 969 nM (active)	inactive
CCOP(=S)(OCC)Oc1ccc(S(C)=O)cc1 (stereo unspecified)	inactive	inactive	inactive	–	inactive	inactive	inactive	inactive	inactive	inactive
CC(C)CCON=O	inactive	inactive	inactive	–	–	–	–	inactive	inactive	inactive
CCC1CCC(=O)O1 (stereo unspecified)	inactive	inactive	inactive	–	–	–	–	inactive	–	inactive
c1ccc2sc(SNC3CCCCC3)nc2c1	inactive	inactive	inactive	inactive	inactive	–	inactive	inactive	inactive	inactive
C=CCSSCC=C	inactive	inactive	inactive	–	–	–	–	inactive	inactive	inactive
O=C(O)c1cc(Cl)ccc1Cl	inactive	–	inactive	–	–	–	–	inactive	inactive	inactive
O=C1NC(=O)C(=O)C(=O)N1	inactive	–	inactive	inactive	inactive	inactive	inactive	inactive	inactive	inactive
Cc1ccccc1	inactive	–	inactive	–	–	–	–	inactive	inactive	inactive
CCC1(C2=NCCN2)Cc2ccccc2O1 (stereo unspecified)	inactive	–	inactive	–	inactive	inactive	inactive	inactive	inactive	inactive
OCCSSCCO	inactive	–	inactive	inactive	inactive	inactive	–	inactive	inactive	inactive
CCCCCCCCCCCCN(C)C	inactive	–	inactive	inactive	inactive	inactive	inactive	inactive	inactive	inactive
FC(F)OC(F)(F)C(F)Cl (stereo unspecified)	inactive	–	inactive	–	–	–	–	inactive	inactive	inactive
C[C@]12CC[C@H]3[C@@H](CCC4=CC(=O)CC[C@@H]43)[C@@H]1CC[C@@H]2OC(=O)CCc1ccccc1	inactive	–	inactive	–	–	–	–	–	–	inactive
CCCCCl	inactive	inactive	inactive	–	–	–	–	inactive	inactive	inactive
O=C(O)COc1cc(Cl)c(Cl)cc1Cl	inactive	54.5 µM (active)	inactive	–	–	–	–	inactive	inactive	–
Clc1ccc2ccccc2c1	inactive	–	inactive	inactive	inactive	–	–	inactive	inactive	inactive
CCCCC#N	inactive	–	inactive	inactive	inactive	inactive	–	inactive	inactive	inactive
Cc1cnc(C2=NC(C)(C(C)C)C(=O)N2)c(C(=O)O)c1 (stereo unspecified)	inactive	–	inactive	inactive	inactive	–	inactive	inactive	inactive	inactive

Structure (SMILES)	Potency [1]	Potency [2]	Potency [3]	Potency [4]	Potency [5]	Potency [6]	Potency [7]	Potency [8]	Potency (Aromatase (Homo sapiens))	Potency [9]
O=C=NC1CCCCC1	inactive	–	inactive	inactive	inactive	12.2 µM (active)	–	inactive	inactive	inactive
CCCC1CCCCN1 (stereo unspecified)	inactive	–	inactive	inactive	inactive	inactive	inactive	inactive	inactive	inactive
C[C@@H]1C[C@@H]([C@H](O)CC2CC(=O)NC(=O)C2)C(=O)[C@@H](C)C1	0.237 µM (active)	66.8 nM (active) and 60.8 nM (active)	inactive	–	–	–	–	inactive	750 nM (active) and 383 nM (active)	–
C[C@H]1[C@@H]2Cc3ccc(O)cc3[C@@]1(C)CCN2C	inactive	–	inactive	–	–	–	–	–	–	–
CCc1cnc(C2=NC(C)(C(C)C)C(=O)N2)c(C(=O)O)c1 (stereo unspecified)	inactive	–	inactive	–	–	–	–	inactive	inactive	inactive
CC[N+]1(CCOC(=O)C(O)(c2ccccc2)c2ccccc2)CCCCC1	inactive	–	inactive	inactive	–	8.41 µM (active)	–	inactive	inactive	inactive
Cc1ccc(N)c(C)c1	inactive	–	inactive	–	–	–	–	inactive	inactive	inactive
O=C1CC[C@@]2(O)[C@H]3Cc4ccc(O)c5c4[C@@]2(CCN3CC2CC2)[C@H]1O5	inactive	–	inactive	–	–	–	–	inactive	inactive	inactive
Cc1ncc(C[n+]2csc(CCO)c2C)c(N)n1	inactive	–	inactive	–	–	–	–	inactive	inactive	inactive
CC(C)CCCCCCCOC(=O)c1ccccc1C(=O)OCCCCCCCC(C)C	inactive	inactive	–	–	–	–	–	inactive	inactive	inactive
CC(C)(C)CC(C)(C)c1ccc(O)cc1	23.7 µM (active) and 25 µM (active)	26.6 µM (active) and 21.7 µM (active)	–	–	–	–	–	inactive	–	43.6 µM (active)
FC(Cl)(Cl)C(F)(Cl)Cl	inactive	–	inactive	inactive	inactive	inactive	inactive	inactive	inactive	inactive
CNC(=O)Oc1cccc(N=CN(C)C)c1	inactive	–	inactive	–	inactive	inactive	–	inactive	inactive	inactive
CCCCCCCCn1sccc1=O	6.13 µM (active) and 5.09 µM (active)	4.87 µM (active) and 3.6 µM (active)	–	–	–	–	inactive	inactive	10.9 µM (active) and 32.1 µM (active)	55.1 µM (active) and 51.3 µM (active)
COP(=O)(OC)OC(Br)C(Cl)(Cl)Br (stereo unspecified)	54.5 µM (active) and 61.1 µM (active)	–	inactive	–	61.7 µM [inconclusive] (active) and inactive	inactive	–	inactive	61.2 µM (active) and 61.1 µM (active)	inactive
CCCCCCCCCCCC[N+](C)(C)CCOc1ccccc1	13.3 µM (active) and 9.69 µM (active)	–	inactive	–	inactive	–	inactive	inactive	21.1 µM (active) and 19.3 µM (active)	19 µM (active) and 17.4 µM (active)
CN(C1CCCCC1)C1CCCCC1	inactive	–	inactive	inactive	inactive	inactive	–	inactive	inactive	inactive
CN1CC[C@]23c4c5ccc(O)c4O[C@H]2[C@@H](O)C=C[C@H]3[C@H]1C5	inactive	–	inactive	–	–	–	inactive	inactive	inactive	inactive
CCCCCBr	inactive	–	inactive	inactive	inactive	inactive	inactive	inactive	inactive	inactive
CCCCC1C(=O)NC(=O)N(C2CCCCC2)C1=O (stereo unspecified)	inactive	–	inactive	inactive	inactive	inactive	inactive	inactive	inactive	inactive
